An excerpt weighted towards active compounds, which were near 2.5% of everything screened.
TDP-43 yeast inh = inhibitors of TDP-43 toxicity in yeast. TDP-43 expressing yeast growth rescue, BacTiter-Glo, 24 h. Potency, µM (titrated, usually from 46.1 µM), for the others: top-dose growth rescue (activation), actives largely listed as activators. 1.8% of 410,000 active; also: potency is read from the fitted curve at half-maximal effect; % of control where 0% means no effect; nearly all actives have a fitted effect of over 50% in size
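Galactose-induced TDP-43 yeast, OD600=0.02, compound pinned; 24 hr, 30 deg C; BacTiter-Glo luminescence for growth. Inhibitors of TDP-43 toxicity read as activators.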
CCT modulator = modulators of cytosolic chaperonin (CCT/TRiC) activity | purified chaperonin ATPase assay, HTRF ADP detection, 30 min | activity change, % (no concentration beside the values), hits read low | 0.3% of 360,000 active; in the data active = activity change below about -30%; also: % is scaled to controls: 0 for no effect and ±100 for the full control effect
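We incubate TRiC, 40 or 20 nM final, with library compounds at 76 uM and 10 uM ATP for 30 min at 37 °C. ADP formed is detected with Transcreener HTRF reagents after 30 min at room temperature.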
Mito fusion yeast = inhibitors of mitochondrial division or activators of mitochondrial fusion; S. cerevisiae fusion-defective mutant growth rescue, CellTiterGlo 48 h; Potency, µM (series often up to 46.1 µM), for inactives: at the top dose growth rescue (activation), usual class: activators; 0.23% of 320,000 active; AID 485298; also: potency is read from the fitted curve at half-maximal effect; % of control where 0% means no effect; nearly all actives have a fitted effect of over 45% in size
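Growth-rescue viability read-out: after 48 h at the non-permissive 37C in glycerol/ethanol YPEG, yeast mitochondrial fusion mutants are measured by CellTiterGlo luminescence; compounds (23 nl pinned per well) restoring growth score as division inhibitors or fusion activators.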
Apoferritin bind = candidate novel general anesthetic via apoferritin binding. 0.074% of 350,000 active. apoferritin/1-aminoanthracene competitive binding, fluorescence. P02791. Potency, µM (titrated, usually from 77.5 µM), without a hit: top-dose activity change, negative = displacement, most hits filed as inhibitors. AID 485281; also: potency is read from the fitted curve at half-maximal effect; % is scaled to controls: 0 for no effect and ±100 for the full control effect; nearly all actives have a fitted effect of over 20% in size
Target sequence (P02791 2-175 limits assumed): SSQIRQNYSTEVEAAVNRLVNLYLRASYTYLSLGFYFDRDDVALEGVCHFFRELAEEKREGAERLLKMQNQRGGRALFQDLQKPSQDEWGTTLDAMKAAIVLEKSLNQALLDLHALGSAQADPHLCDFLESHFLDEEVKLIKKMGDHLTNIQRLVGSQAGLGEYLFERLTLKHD
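10 uM apoferritin + 50% sat. 1-AMA, PBS; cpd 10 min RT; Ex380/Em535 endpoint; normalized to free probe vs complex; 4-param Hill fit; propofol titration as pos. ctrl.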
Akt phos inh = Akt phosphorylation inhibition. Neuro2A IGF-stimulated pAkt S473 HTRF, 20 min; active compounds read low. activity change, % for hits at 50 µM. 0.32% of 360,000 active; in the data active = activity change below about -80%; inconclusive = mostly about -51% to -80%; also: % is scaled to controls: 0 for no effect and ±100 for the full control effect
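Single-point screen (50 µM final compound) in Neuro2A cells stimulated 20 min with 6 nM IGF at 37 deg C. After lysis, Ser473-phosphorylated Akt read by HTRF (ex 330 nm, em 615/665 nm) as the 665/615 ratio.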
aSyn rescue = rescues yeast growth from alpha-synuclein toxicity. Yeast expressing alpha-synuclein, growth rescue, BacTiter-Glo, 24 h. 0.14% of 370,000 active. Potency, µM (doses to about 46.1 µM), inactives show at the top dose growth rescue (activation), hits mostly activators; also: potency is read from the fitted curve at half-maximal effect; % of control where 0% means no effect; nearly all actives have a fitted effect of over 65% in size
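Rescue of yeast growth: cells expressing toxic alpha-synuclein, induced in galactose at OD600 0.02, incubated with compound 24 h at 30 C. ATP luminescence quantified growth; inhibitors of toxicity appear as activators.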
* marks the source's active call; other numbers are inactive results; i = inactive; ? = inconclusive; nt = no result shown; [ ] = another dose, or the depositor's remark. Unless noted, calls follow the shape of the dose curve; as a rule, active = well fitted curve in the direction sought with a large enough effect; inconclusive = small, poorly fitted or top-dose-only effect, or another doubt; inactive = no such curve, though single readings can be large; an effect the other way counts as inactive or inconclusive.

SMILES | TDP-43 yeast inh | CCT modulator | Mito fusion yeast | Apoferritin bind | Akt phos inh | aSyn rescue
O=C(Cc1ccc(OCCC2CCCCC2)cc1)NO | nt | nt | nt | nt | nt | 5.62µM*
O=[N+]([O-])c1ccc(O)c(/C=N/Nc2ncnc3c2cnn3-c2ccccc2)c1 | 7.94µM* | 1.0 | 12.0% | -1.4% | i | 3.7%
O=c1c2c3c(sc2n(Cc2ccc(F)cc2Cl)c(=O)n1-c1ccc(Cl)cc1)CCC3 | -1.5% | nt | nt | 52.8% | nt | nt
COc1cccc(NC(=O)CCc2nnc3n(CC(C)C)c(=O)c4ccccc4n23)c1 | 18.8% | nt | nt | 6.4% | nt | nt
CCOC(=O)c1cnc(-c2ccccc2)nc1C(F)(F)F | 5.4% | 1.7 | -11.0% | -6.8% | i | 1.0%
CCOC(=O)c1ccccc1S(=O)(=O)N1CCN(c2nc(-c3cccs3)nc3ccccc23)CC1 | nt | nt | nt | nt | nt | -6.4%
O=C(COC(=O)c1ccccc1O)NC12CC3CC(CC(C3)C1)C2 | 17.7% | -1.8 | nt | nt | i | -3.5%
OC(c1cccc(Cl)c1)c1nc(-c2ccc3c(c2)OCO3)cs1 (centres undefined) | 31.6µM* | -3.9 | nt | nt | i | ?
CCCCC(C)/C=C(C)/C=C(\C)C(=O)NC1=CC(O)(/C=C/C=C/C=C/C(=O)NC2=C(O)CCC2=O)C2OC2C1=O (centres undefined) | nt | nt | nt | -23.5% | nt | nt
O=C(Nc1ccc(F)c(Cl)c1)C1Cc2c(-c3ccc4c(c3)OCO4)ccnc2O1 (centres undefined) | 29.1% | 0.8 | nt | nt | i | 2.3%
COCCn1c(CN2CCN(c3cccc(Cl)c3)CC2)nc2c1c(=O)n(C)c(=O)n2C | 27.3% | -0.5 | -0.9% | -15.2% | i | 8.5%
CN(C)c1ccc(/C=C2\c3ccccc3-c3ccc(N(C)C)cc32)cc1 | nt | nt | nt | nt | nt | 0.7%
Cn1nc(C(=O)NCc2ccccc2)c2ccccc2c1=O | 26.4% | -1.3 | -4.4% | -13.9% | i | -4.2%
CC(C)CCNC(=O)/C=C/c1ccc(Br)cc1 | 22.4µM* | 0.1 | 6.1% | -8.7% | i | -10.0%
Cc1ccccc1CNC(=O)CCC(=O)N1CCSc2ccccc21 | 24.3% | nt | nt | 5.9% | nt | nt
Cc1cc(C)n(C(=O)CNc2ccccc2Cl)n1 | 3.6% | -2.5 | 5.9% | -3.4% | -126.7%* | -0.7%
O=C(Nc1nccs1)c1cc(-c2ccccc2)nc2ccccc12 | 14.1µM* | 0.0 | ? | -10.9% | i | -20.1%
CC(=O)Nc1ccc(NC(=O)COC(=O)c2ccccc2OCc2cccc(Br)c2)cc1 | nt | nt | nt | nt | nt | 14.2%
CC1CN(c2nc(N(C)c3ccccc3)nc(N)c2[N+](=O)[O-])CC(C)O1 (centres undefined) | 2.0% | -1.7 | 8.5% | -23.8% | i | 13.0%
O=C(Nc1ccc(F)c(Cl)c1)C1Cc2c(-c3ccc(Cl)cc3)ccnc2O1 (centres undefined) | 35.5µM* | 1.4 | nt | nt | i | ?
COc1ccc(C(=O)Nc2ccc(N3CCOCC3)cc2)cc1OC | -17.9% | -1.5 | -7.5% | -19.2% | i | -26.1%
Cc1[nH]n(-c2ccccc2)c(=O)c1C=Nc1cccc2cccnc12 | 22.4µM* | -1.7 | -7.0% | 5.2% | i | -1.6%
Cc1c(Cl)cccc1Nc1nc(N)nc(CSc2nc3ccccc3s2)n1 | 15.8µM* | 1.0 | 8.91µM* | -4.7% | i | -12.6%
Cc1ccc(S(=O)(=O)Nc2ccc3nc(-c4ccc(F)cc4)oc3c2)cc1 | 0.0% | nt | nt | ? | nt | nt
Cc1nc(S(=O)(=O)N2CCN(c3cccc(Cl)c3)CC2)cn1C | -2.5% | nt | nt | -6.4% | nt | -3.9%
SMILES | TDP-43 yeast inh | CCT modulator | Mito fusion yeast | Apoferritin bind | Akt phos inh | aSyn rescue
COc1ccc(C2/C=C\CN(Cc3ccccc3)C(C)C(=O)N2Cc2ccc(F)cc2)cc1 (centres undefined) | nt | nt | nt | 77.4% | nt | nt
CC(=O)OC[C@@H]1O[C@@H](O/N=C2/C[C@@H](O)[C@@H](O)[C@@H]3[C@H]4C(=O)N(c5ccc(F)cc5F)C(=O)[C@@H]4CC[C@H]23)[C@H](OC(C)=O)[C@H](OC(C)=O)[C@@H]1OC(C)=O | nt | nt | nt | 0.2%[15.3 µM] | nt | nt
C[C@@H]1CC[C@H]2C(=O)O[C@H](CN=[N+]=[N-])CN2[C@@H]1c1ccc(Br)cc1 | nt | nt | nt | -1.1%[15.3 µM] | nt | nt
CCOC(=O)c1cnc(Nc2ccccc2)nc1C(F)(F)F | 17.8µM* | 1.0 | 1.9% | -3.8% | i | -0.2%
COc1cc(SC)ccc1C(=O)NCCOc1ccc(Cl)cc1 | 17.8µM* | 0.7 | ? | -7.0% | i | 0.4%
O=c1c2ccccc2nc(-c2ccccc2)n1Cc1ccccc1 | 22.4µM* | -3.7 | ? | -14.2% | i | -8.4%
CCN(CC)/[N+]([O-])=N/OCOC(=O)C(C)c1ccc2cc(OC(C)=O)ccc2c1 (centres undefined) | nt | nt | nt | nt | nt | -4.0%
O=C(NCc1ccc(F)cc1)c1ccccc1OCc1ccccc1 | 0.0% | -1.1 | 17.8µM* | -12.2% | i | -7.6%
CCCSc1nc(NCc2ccco2)c2c3c(sc2n1)COC(C)(C)C3 | 20µM* | 1.9 | 3.7% | ? | i | 3.1%
Cc1[nH]n(-c2ccccc2)c(=O)c1/C=N/N1CCOCC1 | 5.9% | 0.0 | -1.1% | -1.0% | i | -8.4%
N[C@H](CSSC[C@@H](N)C(=O)O)C(=O)O | nt | nt | nt | -4.2% | nt | nt
COc1ccc(C(=O)c2sc(Nc3ccccc3)nc2N)cc1 | 2.3% | -2.2 | -2.7% | 3.4% | i | -3.2%
O=C(Nc1cccc(-c2nc3ncccc3o2)c1)c1ccccc1 | 15.8µM* | -2.2 | 3.5% | ? | i | -0.3%
Cc1cccc(C(=O)O/N=C(/c2ccccc2)c2ccncc2)c1 | 7.08µM* | -10.2 | ? | -22.3% | i | ?
CCC(Nc1ncnc2ccc(-c3c(C)noc3C)cc12)c1ccccc1 (centres undefined) | nt | nt | nt | -10.6% | nt | nt
CC(C)C[C@H](NC(=O)CNC(=O)[C@@H]1CCCN1C(=O)[C@H](CCCNC(=N)N)NC(=O)[C@H](CC(=O)O)NC(=O)[C@@H](NC(=O)[C@H](CC(N)=O)NC(=O)[C@@H](NC(=O)[C@H](CC(=O)O)NC(=O)CNC(=O)[C@@H](NC(=O)[C@@H](NC(=O)[C@H](C)NC(=O)[C@@H](N)CCC(N)=O)[C@@H](C)O)C(C)C)C(C)C)[C@@H](C)O)C(=O)N[C@@H](CC(C)C)C(=O)N[C@@H](CC(=O)O)C(=O)N[C@@H](CC(C)C)C(=O)N[C@@H](CCCCN)C(=O)O | nt | nt | nt | 4.4% | nt | nt
CCOc1ccc(-c2nnc(-c3ccncc3)o2)cc1 | ? | 1.1 | -0.7% | -13.6% | i | -3.7%
COc1ccccc1N1CCN(S(=O)(=O)/C=C/c2ccccc2)CC1 | ? | -0.8 | ? | -11.2% | -125.5%* | 15.2%
COc1cccc(NC(=O)C(=O)NCCc2csc(-c3ccc(C(F)(F)F)cc3)n2)c1 | 17.8% | nt | nt | ? | nt | nt
O=C(/C=C/c1ccc(F)cc1)N1CCCc2ccccc21 | 17.8µM* | 1.3 | -5.2%[9.22 µM] | ? | i | 3.3%
